Screening results (PubChem BioAssay)
Only some compounds are listed: those with a hit (about 2% of all), similar ones and a draw of the others.
ABCB6 inh MLPCN: ABCB6 transporter inhibitors, primary screen, K562-ABCB6 cells, flow cytometry, MLPCN library. ATP-binding cassette sub-family B member 6 (Homo sapiens), Q9NP58. K562-ABCB6 porphyrin accumulation, 1 h; active compounds read low. fluorescence ratio to DMSO, % at 10 µM. 360,000 tested, 0.19% active. AID 602162, 2011;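 active means fluorescence ratio to DMSO below 75%, the collection mean minus 3 SD; inconclusive means too few cells collected in the well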;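 further: signal is porphyrin accumulated inside mitochondria; 100% equals median channel fluorescence of DMSO control wells; lower ratio means ABCB6 inhibition with less porphyrin fluorescence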
PG9 binder: binders of HIV-1 gp120 antibody PG9, primary screen, biochemical, TR-FRET; TR-FRET gp120-PG9 antibody binding; 360,000 tested, 0.43% active; inhibition, % at 6.7 µM; in the data active means inhibition above about 8.5%
Exocytosis inh: LAMP-1 surface exposure blockers, TALL-104 cells – cell-based, flow cytometry, MLPCN library, primary screen; TALL-104 LAMP-1 surface exposure; cells stimulated with thapsigargin and PMA; inhibition, % at 10 µM; 360,000 tested, 0.66% active;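 active means inhibition above about 55%, limit read from the data; inconclusive means no clear call, values can overlap the other calls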
Rev-erbA mod: modulators of Rev-erb alpha DNA binding, primary screen, biochemical, FITC-DNA, fluorescence polarization, uHTS | Nuclear receptor subfamily 1 group D member 1 (Homo sapiens), P20393 | Rev-erbα–FITC-DNA binding, 90 min | activity, % at 10 µM | 370,000 tested, 0.79% active | AID 1259318, 2017;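 active means activity above about 14%, limit read from the data; passing the limit was not always enough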;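 further: 0% = DMSO wells with 35 nM protein and 100% = DMSO wells with 750 nM protein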
Target sequence (P20393 whole entry, looked up): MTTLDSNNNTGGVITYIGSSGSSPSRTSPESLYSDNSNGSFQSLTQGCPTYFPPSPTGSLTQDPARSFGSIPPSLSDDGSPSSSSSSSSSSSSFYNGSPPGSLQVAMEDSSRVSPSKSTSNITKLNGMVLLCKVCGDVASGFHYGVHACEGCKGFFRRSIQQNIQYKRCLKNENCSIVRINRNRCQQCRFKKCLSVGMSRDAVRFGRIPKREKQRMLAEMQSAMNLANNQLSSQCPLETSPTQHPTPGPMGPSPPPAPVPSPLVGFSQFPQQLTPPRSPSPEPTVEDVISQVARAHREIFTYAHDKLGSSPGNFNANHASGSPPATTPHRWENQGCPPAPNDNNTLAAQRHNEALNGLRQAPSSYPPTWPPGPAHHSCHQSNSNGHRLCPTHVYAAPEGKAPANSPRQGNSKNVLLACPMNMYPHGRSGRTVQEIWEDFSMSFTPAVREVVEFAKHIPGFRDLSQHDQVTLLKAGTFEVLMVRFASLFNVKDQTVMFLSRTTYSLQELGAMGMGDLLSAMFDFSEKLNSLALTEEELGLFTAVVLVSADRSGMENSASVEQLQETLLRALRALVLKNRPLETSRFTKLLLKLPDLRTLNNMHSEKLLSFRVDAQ
VLA-4 inh: inhibition in human VLA-4 binding assay, primary screen, VLA-4 allosteric modulator project, MLPCN library, flow cytometry, VLA-4 expressing cells; AID 2557, 2010; ligand binding flow cytometry; inhibition, % (about 7 µM as worked out from the volumes in the protocol); 330,000 tested, 0.2% active; in the data active means inhibition above about 50%
PG9 bind confirm: binders of anti-gp120 antibody PG9, confirmation, biochemical, TR-FRET; shares compounds with PG9 binder; TR-FRET PG9 antibody binding; inhibition, % at 6.7 µM; 1,500 tested, 90% active; in the data active means inhibition above about 9%
PGV04 counter: binders of control antibody PGV04, counter-screen for PG9 antibody binder project, biochemical, TR-FRET, distinct HIV envelope site | TR-FRET PGV04 antibody-gp120 binding | shares compounds with PG9 binder | inhibition, % at 6.7 µM | 1,500 tested, 95% active; in the data active means inhibition above about 9.5%
* marks the source's active call; other numbers are inactive results; u = inconclusive; x = not tested or not shown.

SMILES	ABCB6 inh MLPCN	PG9 binder	Exocytosis inh	Rev-erbA mod	VLA-4 inh	PG9 bind confirm	PGV04 counter
O=C1C(=O)N(CCCN2CCOCC2)C(c2ccc(F)cc2)/C1=C(\O)c1ccc2c(c1)OCCO2 (stereo not drawn)	93	9.4*	2	-4	-6	21*	24*
Cc1cc(F)ccc1-c1cc(C(=O)NCc2ccc(C(F)(F)F)cc2)[nH]n1	91	-2	-6	8	x	x	x
CC(C)CCNC(=O)NC(=O)COC(=O)c1cc(S(=O)(=O)N2CCOCC2)ccc1N1CCCCC1	95	32*	-5	15	-5	28*	46*
CC(=O)CSc1nc(-c2cccs2)c(C#N)c(=O)[nH]1	98	49*	0	1	x	53*	65*
CCOC(=O)C(C(C)=O)c1c(Br)c(O)c(O)c2c(C(=O)c3ccc(C)cc3)coc12 (stereo not drawn)	98	9.4*	-1	0	x	18*	19*
C[C@@H]1CN([C@H](C)CO)C(=O)c2cc(Br)cnc2O[C@H]1CN(C)C(=O)c1ccc(F)cc1	x	0	x	3	x	x	x
CCOc1ccc(/C(O)=C2/C(=O)C(=O)N(c3ccccn3)C2c2ccc(C)cc2)c(C)c1 (stereo not drawn)	91	20*	u	4	2	20*	28*
CCOC(=O)C1=C(C)NC(SCC(N)=O)=C(C#N)C1c1ccccc1 (stereo not drawn)	96	14*	2	5	-4	8	10*
COC(=O)c1cc(-c2cccc(OC)c2)c2c(=O)[nH]c(=O)n(C)c2n1	101	8.8*	-2	8	-21	18*	24*
Nc1nc2c(ncn2[C@@H]2O[C@H](C(=O)N[C@H](Cc3ccccc3)C(=O)NC3CCCCC3)[C@@H](O)[C@H]2O)c(=O)[nH]1	x	-2	x	6	x	x	x
Cn1c(SCC(=O)NCc2ccc(F)cc2)ncc(C(=O)Nc2ccccc2)c1=O	107	9	-11	13	43	x	x
Cc1cccc(C(=O)OCc2cc3ccccc3[nH]c2=O)c1	76	12*	-1	21	1	13*	18*
COc1ccc(CNC(=O)CN(C(=O)c2cc3sccc3n2C)C2CCCC2)cc1	94	13*	0	3	5	11*	14*
Cc1ccccc1CNC(=S)OC1CCC12CCC(c1ccccc1)CC2 (stereo not drawn)	x	x	x	-1	x	x	x
CCN(CC)CCNC(=O)c1cc(-c2ccc(Br)s2)nc2ccccc12	96	15*	0	1	17	26*	50*
Cc1ccc(NC(=O)CSc2nc3c(cc2C#N)C(=O)CCC3)cc1S(=O)(=O)N(C)C	97	13*	2	-3	0	12*	14*
O=C1C(=O)N(Cc2cccnc2)C(c2cccc(O)c2)/C1=C(\O)c1ccc2c(c1)OCCO2 (stereo not drawn)	87	9.0*	6	1	-2	10*	20*
CC1CCCC(NC(=O)COC(=O)c2ccccc2Sc2ccccc2C#N)C1C (stereo not drawn)	91	12*	-3	21	-15	29*	48*
Cc1cccc(-c2nnc(NC(=O)c3ccc(N4C(=O)CCC4=O)cc3)s2)c1	101	17*	1	8	-24	4	12*
CN1CCN(CCCNC(=O)c2ccc3c(c2)N(Cc2ccc(F)cc2)CCS3)CC1	103	17*	6	5	13	15*	24*
Cc1cccc2cc(COC(=O)c3cccnc3)c(=O)[nH]c12	98	-1	3	-5	27	x	x
O=c1oc(-c2ccccc2)nc2c1cnn2-c1ccccc1	104	0	6	-4	10	x	x
O=C(NCc1ccccn1)c1ccc(Cn2c(=S)[nH]c3ccccc3c2=O)cc1	99	-3	12	0	20	x	x
N#Cc1c(-c2ccccc2)c(C#N)c2nc3ccccc3n2c1N	98	8.8*	-1	1	-11	18*	24*
CN1CCN(c2ccc(-c3csc(N4CCC(C(N)=O)CC4)n3)cc2)CC1	x	x	x	1	x	x	x
SMILES	ABCB6 inh MLPCN	PG9 binder	Exocytosis inh	Rev-erbA mod	VLA-4 inh	PG9 bind confirm	PGV04 counter
COc1cc(C(NC(=O)C(F)(F)F)C2CCCC=C2c2ccccc2)cc(OC)c1OC (stereo not drawn)	x	x	x	-1	x	x	x
C=CCn1c(Cc2cccs2)nnc1SCC(=O)Nc1ccc2c(c1)OCO2	x	x	x	4	x	x	x
O=C1COc2ccc(C(=O)COC(=O)CCSc3ccc(Cl)cc3)cc2N1	95	13*	0	17	-1	30*	44*
O=c1oc(-c2cccs2)nc2c1cnn2-c1ccccc1	98	9.5*	14	2	19	13*	18*
CCCCC(=O)Nc1nn(CC)c2nc3c(C)cccc3cc12	102	9.7*	-6	10	1	11*	15*
COc1ccc(NC(=O)c2cc([N+](=O)[O-])ccc2N2CCCC2)cc1	99	-3	-2	3	0	x	x
Cc1ccc2c(c1)N(CCCC(=O)NCc1ccc(F)cc1)C(=O)CO2	x	x	x	3	x	x	x
O=C(/C=C/Nc1ccccc1)C(F)(F)F	96	9.3*	-1	3	19	4	7
COC(=O)C1CN(Cc2cn(Cc3ccc(Cl)cc3)nn2)CCS(=O)(=O)N1Cc1ccc(Cl)cc1 (stereo not drawn)	x	x	x	-7	x	x	x
Cc1ccc(S(=O)(=O)N2CCCC2C(=O)N2CCN(c3ccccc3)CC2)cc1 (stereo not drawn)	x	x	x	6	x	x	x
